Calls of active or inactive are those of the source.

These results are taken from PubChem BioAssay.

The nature of experiment [1]: compounds binding Alexa647 anti-His antibody – biochemical, small-molecule microarray, 635 nm fluorescence, artefact control for SMM control protein annotation, primary screen (AID 1128).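 Note: score merges feature fluorescence with signal-to-noise for each printed compound spot.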 Particulars: higher = more signal.
Experiment [2] deals with Human papillomavirus type 1a E7 protein (residues 1-88). Briefly: HPV1a E7 small-molecule binders, primary screen, biochemical, small-molecule microarray, residues 1-88, 635 nm (AID 1129). Particulars: small-molecule microarray binding, fluorescence 635 nm; higher = more signal.
In experiment [3] the target is Focal adhesion kinase 1 (Homo sapiens) (UniProt Q05397). Briefly: PTK2 protein binding on printed compound slides – biochemical, small-molecule microarray, 635/667 nm fluorescence, BSA, DTT, primary screen (AID 1130).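 Note: composite of spot emission at 667 nm and signal to noise over triplicate slides.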 Particulars: 635 nm fluorescence, higher = more signal.
The subject of experiment [4] is Fibrinogen (Alexa647-labelled). Briefly: Alexa647-fibrinogen binding to printed small molecules – biochemical, small-molecule microarray, 635/667 nm fluorescence, artefact control for SMM control-protein annotation, profiling panel (AID 1131).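 Note: z-score merges 667 nm fluorescence with per-spot signal-to-noise over triplicate slides.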 Particulars: fibrinogen-A647 binding fluorescence, higher = more signal.
The target in experiment [5] is Follistatin (Homo sapiens) (UniProt P19883). Briefly: FST protein binding to printed compounds – biochemical, small-molecule microarray, 635/667 nm fluorescence, primary screen (AID 1132). The settings on record: 635 nm fluorescence, higher = more signal.
The target in experiment [6] is Fibroblast growth factor 2 (Homo sapiens) (UniProt P09038). Briefly: basic fibroblast growth factor binding to printed compounds – biochemical, small-molecule microarray, 635/667 nm fluorescence, primary screen (AID 1133). Particulars: FGF2, fluorescence 635/667, higher = more signal.
Experiment [7] is described as follows: JC-1 mitochondrial potential readout, lung cancer cells – cell-based, A549, JC-1 fluorescence, basal, 24 h, 100 nL, profiling panel (AID 1138).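 Note: A549 lung adenocarcinoma cells under basal conditions with no added stimulus; test concentration not given here.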 The settings on record: higher = more signal.
The subject of another experiment is Lefty1. Briefly: Lefty1 protein binding to printed compounds – biochemical, small-molecule microarray, 635/667 nm fluorescence, primary screen (AID 1139). Particulars: fluorescence 635/667, higher = more signal.
Experiment [8] relates to wheat germ agglutinin (Triticum aestivum), Alexa647-labelled. Briefly: Alexa647-WGA lectin binding to printed small molecules – biochemical, small-molecule microarray, 635/667 nm fluorescence, artefact control for SMM control-protein annotation, profiling panel (AID 1140).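 Note: score merges 667 nm feature emission with signal to noise over triplicate slides.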 The settings on record: WGA-A647 binding, 635 nm fluorescence, higher = more signal.
The target in experiment [9] is Luciferin 4-monooxygenase (Photinus pyralis) (UniProt P08659). Briefly: inhibition of purified Photinus pyralis luciferase – biochemical, luminescence, purified enzyme, 2006 set, primary screen (AID 1141).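 Note: cell-free assay with purified firefly luciferase at 100 ng per well in PBS; test concentration not given here.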 Particulars: purified firefly luciferase, SteadyGlo luminescence, 30 min; higher = more signal, called active from +8 up or from −8 down.
Luciferin 4-monooxygenase (Photinus pyralis), sequence (P08659 whole entry, looked up): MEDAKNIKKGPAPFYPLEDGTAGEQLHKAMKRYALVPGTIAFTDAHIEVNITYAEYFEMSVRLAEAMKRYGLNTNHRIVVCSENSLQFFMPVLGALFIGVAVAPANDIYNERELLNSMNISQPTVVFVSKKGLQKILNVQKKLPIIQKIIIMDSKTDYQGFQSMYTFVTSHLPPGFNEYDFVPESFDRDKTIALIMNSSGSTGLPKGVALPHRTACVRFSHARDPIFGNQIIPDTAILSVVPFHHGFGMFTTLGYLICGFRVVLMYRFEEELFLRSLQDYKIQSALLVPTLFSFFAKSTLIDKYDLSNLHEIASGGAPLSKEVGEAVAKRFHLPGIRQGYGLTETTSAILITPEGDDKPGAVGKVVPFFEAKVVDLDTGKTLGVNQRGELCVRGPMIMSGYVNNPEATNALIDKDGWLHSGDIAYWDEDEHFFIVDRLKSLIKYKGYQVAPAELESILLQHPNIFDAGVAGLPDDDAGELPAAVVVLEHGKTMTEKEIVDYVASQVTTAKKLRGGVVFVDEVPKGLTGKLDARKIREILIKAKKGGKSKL

Fibroblast growth factor 2 (Homo sapiens), sequence (P09038 whole entry, looked up): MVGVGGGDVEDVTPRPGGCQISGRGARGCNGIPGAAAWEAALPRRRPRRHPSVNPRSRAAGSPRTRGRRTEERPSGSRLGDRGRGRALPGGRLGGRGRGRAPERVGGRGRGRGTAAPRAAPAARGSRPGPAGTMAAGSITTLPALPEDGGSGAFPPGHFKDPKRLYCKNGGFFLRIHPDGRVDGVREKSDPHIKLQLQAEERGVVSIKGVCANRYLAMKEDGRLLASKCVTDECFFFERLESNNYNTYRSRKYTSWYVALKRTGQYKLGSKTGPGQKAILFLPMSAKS
Follistatin (Homo sapiens), sequence (P19883 whole entry, looked up): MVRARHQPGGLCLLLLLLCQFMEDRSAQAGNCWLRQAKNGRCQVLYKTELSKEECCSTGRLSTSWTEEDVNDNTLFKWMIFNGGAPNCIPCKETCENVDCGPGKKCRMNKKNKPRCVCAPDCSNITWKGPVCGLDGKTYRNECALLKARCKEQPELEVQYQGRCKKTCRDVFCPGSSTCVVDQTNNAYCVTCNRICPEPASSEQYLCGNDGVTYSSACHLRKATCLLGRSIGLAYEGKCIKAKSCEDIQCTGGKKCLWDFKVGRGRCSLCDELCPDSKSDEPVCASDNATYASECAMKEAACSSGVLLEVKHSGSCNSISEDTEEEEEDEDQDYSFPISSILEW
Focal adhesion kinase 1 (Homo sapiens), sequence (Q05397 whole entry, looked up): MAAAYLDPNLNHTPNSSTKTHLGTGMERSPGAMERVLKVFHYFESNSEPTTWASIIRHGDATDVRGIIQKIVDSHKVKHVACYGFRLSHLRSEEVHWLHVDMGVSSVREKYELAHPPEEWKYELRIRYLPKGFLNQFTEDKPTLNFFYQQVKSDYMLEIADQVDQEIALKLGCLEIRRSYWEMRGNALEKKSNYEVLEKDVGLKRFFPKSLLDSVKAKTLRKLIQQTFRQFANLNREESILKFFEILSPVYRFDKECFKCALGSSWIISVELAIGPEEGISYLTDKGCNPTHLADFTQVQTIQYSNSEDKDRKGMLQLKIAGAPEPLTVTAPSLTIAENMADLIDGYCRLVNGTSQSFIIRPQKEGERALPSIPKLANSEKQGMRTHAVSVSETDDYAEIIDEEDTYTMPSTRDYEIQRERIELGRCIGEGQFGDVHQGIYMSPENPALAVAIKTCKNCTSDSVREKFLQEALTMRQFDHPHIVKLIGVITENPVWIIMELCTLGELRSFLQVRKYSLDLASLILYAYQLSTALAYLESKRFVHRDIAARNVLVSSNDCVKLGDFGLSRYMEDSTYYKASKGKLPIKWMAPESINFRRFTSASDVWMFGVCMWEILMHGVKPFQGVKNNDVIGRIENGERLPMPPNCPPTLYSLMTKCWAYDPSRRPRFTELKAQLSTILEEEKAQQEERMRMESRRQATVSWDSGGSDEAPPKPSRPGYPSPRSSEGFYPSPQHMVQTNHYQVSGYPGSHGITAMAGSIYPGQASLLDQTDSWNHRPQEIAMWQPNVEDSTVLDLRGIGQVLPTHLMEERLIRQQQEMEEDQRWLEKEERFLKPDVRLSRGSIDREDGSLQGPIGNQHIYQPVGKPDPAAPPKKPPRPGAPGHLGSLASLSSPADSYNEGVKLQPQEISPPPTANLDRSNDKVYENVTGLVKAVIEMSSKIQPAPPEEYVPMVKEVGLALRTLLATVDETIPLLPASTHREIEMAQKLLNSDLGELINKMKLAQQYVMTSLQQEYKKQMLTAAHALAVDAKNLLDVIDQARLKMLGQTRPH

With `CCOC(=O)C[C@H]1[C@H](OC(=O)c2cc3ccccc3oc2=O)[C@@H](NC(=O)C2CCCCC2)c2cc(OCCCO)ccc2N1C(=O)c1ccccc1`, the composite z-score in experiment [1] is 0.127; in experiment [2] it was 0.942; in experiment [3] it was 0.711; in experiment [4], 0.799; in experiment [5] it was 0.786; in experiment [6], 1.48. In addition, the composite z-score in the experiment with Lefty1 was 0.558; in [8], 0.667. The z-score in experiment [7] was -0.353; in [9] it was -0.196 (inactive).

Take `COCCOC(=O)N1C(=O)[C@@]2(c3ccccc31)[C@H](c1ccc(O)cc1)N1[C@H](c3ccccc3)[C@H](c3ccccc3)OC(=O)[C@H]1[C@@H]2C(=O)NC[C@H](O)c1ccccc1`: the composite z-score was 2.08 in experiment [1]; 1.2 in experiment [2]; -0.0504 in experiment [3]; 0.068 in experiment [4]; 0.532 in experiment [5]; -0.104 in experiment [6]. Further, the composite z-score with Lefty1 was found to be 0.282; in experiment [8], 0.0324. Moreover, the values for the z-score in experiment [7] and in [9] were -0.767 and 0.733 (inactive), respectively.

As for `CC(C)c1ccc(NN2C(C(O)C(c3ccccc3)c3ccccc3)C=CC3C(=O)N(c4ccccc4)C(=O)C32)cc1` (stereo not given), the composite z-score in [1] is 0.49; in experiment [2], 1.2; in experiment [3] it was 0.496; in experiment [4] it was 0.975; in [5] it was 1.13; in experiment [6], 0.388. Besides, the composite z-score came out at 0.343 in the experiment on Lefty1 and 0.919 in experiment [8]. Further, the z-score was -1.24 in experiment [7] and -0.78 (inactive) in [9].

As to `CC(C)C(CO)N1C(=O)[C@@H]2[C@H]3C(=O)OCC=C[C@H]3OC23C=CCN(C(C)C)C(=O)[C@@H]13` (stereo not given in full), the composite z-score in experiment [1] was 0.443; in experiment [2] it was -0.349; in experiment [3], 0.0732; in experiment [4], -0.841; in [5], 0.405; in experiment [6], -0.501. For the same molecule, the composite z-score is 0.433 in the experiment with Lefty1 and -0.131 in [8]. Further, the figures for the z-score in experiment [7] and in experiment [9] were -0.654 and 0.316 (inactive), respectively.

For `CN(C)C(=O)[C@@]1(Cc2ccccc2CN=[N+]=[N-])N=C(c2ccc(OCCCO)cc2)O[C@H]1c1ccccc1`, the composite z-score in [1] is 2.77; in [2], 1.18; in [3], 0.995; in experiment [4], 0.941; in experiment [5] it was 0.761; in experiment [6], 1.34. For the same molecule, the composite z-score in the experiment with Lefty1 was -0.169; in experiment [8], 0.751. Besides, the z-score in experiment [7] was 0.0462; in experiment [9], 0.27 (inactive).

For `O=C(C1N=C(c2ccc(OCCCO)cc2)N(c2ccccc2)O1)N1CCOCC1` (stereo not given), the composite z-score was determined as 0.548 in [1]; 1.2 in [2]; 0.497 in experiment [3]; 0.966 in experiment [4]; 1.22 in [5]; 0.667 in experiment [6]. For the same molecule, the composite z-score in the experiment with Lefty1 came to 0.842; in experiment [8] it was 0.388. Further, the z-score in experiment [7] was 0.211; in experiment [9] it was -12 (active).

In the case of `CN(C)CCCCCCNC(=O)[C@@H]1C[C@@H]2C(=O)N[C@@H](CCCCN)C(=O)N2[C@@H]1c1cccc(OCCO)c1`, the composite z-score worked out at 3.24 in [1]; 1.31 in [2]; 2.31 in experiment [3]; 1.01 in experiment [4]; 1.45 in experiment [5]; 1.59 in experiment [6]. The composite z-score in the experiment with Lefty1 worked out at 1.66; in [8] it was 1.62. Also, the z-score in [7] was 1.08; in [9] it was -1.61 (inactive).

For `COc1ccc([Si](C)(C)[C@H]2[C@H](CC(=O)N3Cc4ccccc4C[C@H]3CO)O[C@@]3(C(=O)N(Cc4ccc(N5CCC5=O)cc4)c4ccccc43)[C@@H]2C)cc1`, the composite z-score in [1] turned out to be 1.72; in [2], 1.13; in experiment [3], 1.12; in experiment [4] it was 0.42; in experiment [5] it was 1.33; in experiment [6] it was 1.32. Also, the values for the composite z-score (in the experiment with Lefty1; in [8]) were 1.56 and 0.104, respectively. Also, the values for the z-score in [7] and in experiment [9] were 1.11 and 0.511 (inactive), respectively.

With `COc1ccc(CCNC(=O)[C@@H]2c3ccccc3C(=O)N(C3Cc4ccccc4C3)[C@H]2c2ccc(CO)cc2)cc1`, the composite z-score amounted to 1.12 in [1]; 0.655 in experiment [2]; 1.02 in [3]; 0.92 in experiment [4]; 0.25 in [5]; 0.0201 in experiment [6]. Moreover, the composite z-score with Lefty1 is -0.0376; in [8], 0.645. The z-score in experiment [7] was 0.997; in experiment [9] it was 0.672 (inactive).

As for `COc1cc2c(cc1O)C(C1CC1)N(Cc1cc3c(cc1Br)OCO3)CC2` (stereo not given), the composite z-score in [1] was -1.4; in [2], -0.603; in experiment [3] it was -0.629; in experiment [4] it was -0.736; in experiment [5], -0.774; in [6], -0.746. Also, the values for the composite z-score (in the experiment on Lefty1; in experiment [8]) were -1.01 and -0.503, respectively. The figures for the z-score in experiment [7] and in [9] were -0.721 and -0.0849 (inactive), respectively.

On to `C=CCNC(=O)[C@@H]1[C@H]2C(=O)O[C@H](c3ccccc3)[C@H](c3ccccc3)N2[C@H](c2ccccc2OCCO)[C@@]12C(=O)N(C(=O)OCCOC)c1ccc(C#CCNC(N)=O)cc12`, for which the composite z-score stood at 1.56 in experiment [1]; 1.14 in experiment [2]; 0.322 in [3]; 0.887 in experiment [4]; 0.864 in experiment [5]; 0.658 in [6]. Moreover, the composite z-score with Lefty1 was 0.857; in experiment [8], 0.916. Moreover, the results for the z-score in experiment [7] and in [9] were -0.206 and -0.63 (inactive), respectively.

As for `COc1ccc(C(O)C2C=CC3C(=O)NC(=O)C3N2Nc2ccccn2)cc1` (stereo not given), the composite z-score in experiment [1] is 0.246; in experiment [2], 0.178; in experiment [3] it was -0.235; in [4], 0.055; in experiment [5], 0.198; in experiment [6], 0.338. For the same molecule, the composite z-score with Lefty1 came to 0.513; in experiment [8], 0.899. Also, the z-score in [7] was -0.0269; in experiment [9] it was -1.99 (inactive).

Take `COC(=O)[C@@]1(Cc2ccc(F)cc2)[C@@H]2[C@@H](CC(=O)[C@H]2CC(=O)C(=O)N(C)C)CN1C(=O)c1ccccc1`: the composite z-score was 1.49 in experiment [1]; 1.24 in experiment [2]; 0.138 in experiment [3]; 1.01 in [4]; 0.959 in experiment [5]; -0.213 in experiment [6]. In addition, the composite z-score in the experiment with Lefty1 is -0.198; in experiment [8], 1.22. The figures for the z-score in experiment [7] and in experiment [9] were 0.432 and 1.28 (inactive), respectively.

As for `COc1cc2c(cc1OC)CN(C(=O)[C@H]1[C@@H]3C(=O)O[C@@H](c4ccccc4)[C@@H](c4ccccc4)N3[C@@H](c3ccc(O)cc3)[C@]13C(=O)Nc1ccc(C#CCNC(N)=O)cc13)CC2`, the composite z-score in [1] was -0.327; in [2], -0.0403; in experiment [3], 0.0099; in experiment [4], -0.231; in [5], 1.29; in [6], 0.967. In addition, the results for the composite z-score (in the experiment with Lefty1; in [8]) were 0.669 and 0.344, respectively. Moreover, the z-score was -0.73 in experiment [7] and 0.8 (inactive) in experiment [9].

`COC(=O)[C@@]1(Cc2ccccc2)[C@H]2c3cc(C(=O)N(C)C)n(CCSCCO)c3C[C@H]2CN1C(=O)c1ccccc1`: the composite z-score was 1.25 in [1]; 1.2 in experiment [2]; 0.342 in [3]; 0.632 in experiment [4]; -0.347 in experiment [5]; -0.299 in experiment [6]. Moreover, the composite z-score is -0.84 in the experiment on Lefty1 and 0.879 in experiment [8]. Also, the figures for the z-score in [7] and in experiment [9] were 0.599 and 1.14 (inactive), respectively.

In the case of `CCOC(=O)C1=CCC(c2ccc(C)cc2)N(S(=O)(=O)c2ccc(C)cc2)C1` (stereo not given), the composite z-score in [1] is 0.403; in experiment [2] it was 0.939; in experiment [3] it was 0.335; in experiment [4], 0.258; in experiment [5], 0.523; in experiment [6], -0.279. For the same molecule, the values for the composite z-score (with Lefty1; in experiment [8]) were 0.288 and 0.396, respectively. Further, the values for the z-score in [7] and in experiment [9] were 2.06 and 1.47 (inactive), respectively.
